Laboratory results from PubChem BioAssay (NCI).
The panel holds about 83,000 compounds, 20% with a hit somewhere; the sample as a whole holds those more often.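 In brief: 96-well plates, 48 h treatment, single concentration, percent growth endpoint.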 Active and inactive are the calls of the source. The calls were made as follows: active = growth percent below 10; inactive = the rest.

Experiments:
Assay in all cases: NCI-60 one-dose screen, 48 h (100 = growth as untreated, 0 = no growth, -100 = all killed)
[1] = test system: RPMI-8226 leukemia; conditions: 10 µM unless noted
[2] = test system: OVCAR-8 ovarian; conditions: 10 µM unless noted
[3] = test system: OVCAR-5 ovarian; conditions: 10 µM unless noted
[4] = test system: OVCAR-4 ovarian; conditions: 10 µM unless noted
[5] = test system: SK-OV-3 ovarian; conditions: 10 µM unless noted
[6] = test system: IGROV1 ovarian; conditions: 10 µM unless noted
[7] = test system: OVCAR-3 ovarian; conditions: 10 µM unless noted
[8] = test system: HS 578T breast; conditions: 10 µM unless noted
[9] = test system: NCI/ADR-RES ovarian; conditions: 10 µM unless noted
[10] = test system: T-47D breast; conditions: 10 µM unless noted
[11] = test system: MDA-MB-435 melanoma; conditions: 10 µM unless noted
[12] = test system: SW-620 colon; conditions: 10 µM unless noted
[13] = test system: MCF7 breast; conditions: 10 µM
[14] = test system: HCT-116 colon; conditions: 10 µM unless noted
[15] = test system: HCC-2998 colon; conditions: 10 µM unless noted
[16] = test system: KM12 colon; conditions: 10 µM unless noted
[17] = test system: BT-549 breast; conditions: 10 µM unless noted

Measured: growth

COc1cccc(C2=NN3C(C2)c2ccccc2OC3c2ccc(/C=C3\SC(=O)NC3=O)cc2)c1 (centres undefined)
inactive: [1] 99.4% | [2] 94.8% | [3] 108% | [4] 103% | [5] 96.8% | [6] 100% | [7] 102% | [8] 96.4% | [9] 111% | [10] 100% | [11] 105% | [12] 97.8% | [13] 90.7% | [14] 109% | [15] 106% | [16] 94.6%

O=C(CCN1C(=O)c2ccccc2C1=O)Nc1ccc(Cl)cc1
inactive: [2] 48.8% | [3] 104% | [4] 91.2% | [5] 97.9% | [6] 77.8% | [7] 78.3% | [8] 39.1% | [9] 74.1% | [10] 60.1% | [11] 68.9% | [12] 103% | [13] 72.4% | [14] 61.4% | [15] 75.2% | [16] 75%
active: [1] 8.45%

O=c1oc2ccc(Br)cc2c(=O)n1-c1ccc(Cl)cc1F
active: [1] -25.5% | [2] 9.88% | [5] 1.82% | [7] 7.85% | [8] -5.24% | [9] 8.34% | [10] -1.08% | [11] -8.83% | [12] 9.75% | [13] 3.69% | [14] 1.83% | [16] -14.7%
inactive: [3] 23.5% | [4] 15.1% | [6] 15.7% | [15] 22.7%

COc1ccc(OC)c(/C=C/C(=O)c2c(C)nc3ccccc3c2/C=C/c2ccccc2)c1
inactive: [1] 19.5% | [2] 40.5% | [3] 80% | [4] 59.3% | [5] 91% | [6] 52.6% | [7] 37.4% | [8] 68% | [9] 58.9% | [17] 59% | [11] 46.4% | [12] 36.5% | [13] 19.8% | [14] 34.1% | [15] 93.6% | [16] 69.4%

O=C(Nc1ccc(N2CCNCC2)cc1)c1[nH]ncc1Nc1ncnc2sc3c(c12)CCC3
active: [1] -40.6% | [2] -43.7% | [3] -88.1% | [5] -27.9% | [7] -81.7% | [8] -54.8% | [9] -57.3% | [17] 0.151% | [11] -94.4% | [12] -83.1% | [13] -59% | [14] -85.4% | [15] -91.4% | [16] -82.4%
inactive: [4] 15.8% | [10] 20.4%

O=c1c2cc(F)ccc2sc2c(NCCCNCCO)nc3ccc(Cl)cc3c12
inactive: [1] 36% | [2] 63.7% | [3] 79.5% | [4] 61% | [5] 87.7% | [6] 32% | [7] 68% | [8] 56.8% | [9] 85.8% | [11] 40.1% | [13] 31% | [15] 60.7% | [16] 44%
active: [12] -38.8% | [14] -18.5%

O=C1/C=C/[C@@H](O)[C@@H]2C[C@@H](O)C[C@H]2/C=C/CCCCO1
inactive: [2] 12.5% | [3] 36.6% | [4] 20.9% | [5] 13% | [8] 23.3% | [17] 45.3% | [11] 23.5%
active: [1] -39.2% | [7] -31.3% | [9] 9.26% | [10] -11.1% | [12] -33.7% | [13] -48% | [14] 0.136%

COc1ccc(-c2nsc3c2NC(=O)CC3c2ccc3c(c2)OCCO3)cc1 (centres undefined)
inactive: [1] 31.5% | [2] 35.3% | [3] 37.5% | [4] 36.9% | [8] 28.4% | [9] 21% | [10] 50.2% | [17] 27.8% | [12] 35.7% | [13] 24.7% | [14] 12.7% | [15] 33.5% | [16] 20.6%
active: [5] 3.12% | [7] -38.6% | [11] -46.6%

Nc1cccc(Nc2cc(S(=O)(=O)O)c(N)c3c2C(=O)c2ccccc2C3=O)c1
inactive: [1] 110% | [2] 104% | [3] 111% | [4] 107% | [5] 88.6% | [6] 106% | [7] 103% | [8] 107% | [9] 106% | [10] 93.1% | [11] 109% | [12] 104% | [14] 108% | [16] 105%

O=C(Nc1ccc(N2CCNCC2)cc1)c1[nH]ncc1Nc1cc(C2CC2)ncn1
inactive: [1] 55.4% | [2] 81.2% | [3] 99% | [4] 62.3% | [5] 10.3% | [6] 33.4% | [7] 43.7% | [8] 41.1% | [9] 102% | [17] 42.9% | [11] 50.6% | [12] 33.1% | [13] 37% | [14] 14.6% | [15] 46.3%
